Data as given in PubChem BioAssay AID1159580 (chemical genetic matrix, 2015).
The campaign covered roughly 5,500 compounds. About 2,000 (36%) were called active. Another 18% or so got no clear call; they are omitted. Rule as the data show it: active = normalized growth mostly below about 0.91 (no sharp cut-off); inconclusive = no clear call, values can overlap the other calls; inactive = mostly above about 0.92. The list shows a part of the results.

Experiment: chemical genetic growth profiling, strain panel (AID 1159580);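 also: tested at 20 µM; growth read once vehicle control cultures reached saturation at 30 °C; 1 = growth at the plate median or of vehicle wells; lower values mean less growth of the strain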
Details: growth OD
[1] = S. cerevisiae deletion strains, locus YAR019C, strain CDC15, hits give low values
[2] = S. cerevisiae deletion strains, locus YBL105C, strain PKC1, hits give low values
[3] = S. cerevisiae deletion strains, locus YBR135W, strain CKS1, hits give low values
[4] = S. cerevisiae deletion strains, locus YBR136W, strain MEC1, hits give low values
[5] = S. cerevisiae deletion strains, locus YBR160W, strain CDC28, hits give low values
[6] = S. cerevisiae deletion strains, locus YDL017W, strain CDC7, hits give low values
[7] = S. cerevisiae deletion strains, locus YDL028C, strain MPS1, hits give low values
[8] = S. cerevisiae deletion strains, locus YDL101C, strain DUN1, hits give low values
[9] = S. cerevisiae deletion strains, locus YDL108W, strain KIN28, hits give low values
[10] = S. cerevisiae deletion strains, locus YDL132W, strain cdc53, hits give low values
[11] = S. cerevisiae deletion strains, locus YDL214C, strain PRR2, hits give low values
[12] = S. cerevisiae deletion strains, locus YDR052C, strain DBF4, hits give low values
[13] = S. cerevisiae deletion strains, locus YDR054C, strain cdc34, hits give low values
[14] = S. cerevisiae deletion strains, locus YDR226W, strain ADK1, hits give low values
[15] = S. cerevisiae deletion strains, locus YDR477W, strain SNF1, hits give low values
[16] = S. cerevisiae deletion strains, locus YER123W, strain YCK3, hits give low values
[17] = S. cerevisiae deletion strains, locus YER133W, strain GLC7, hits give low values
[18] = S. cerevisiae deletion strains, locus YFL009W, strain cdc4, hits give low values
[19] = S. cerevisiae deletion strains, locus YFL029C, strain CAK1, hits give low values
[20] = S. cerevisiae deletion strains, locus YFR003C, strain YPI1, hits give low values
[21] = S. cerevisiae deletion strains, locus YFR019W, strain FAB1, hits give low values
[22] = S. cerevisiae deletion strains, locus YFR028C, strain CDC14, hits give low values
[23] = S. cerevisiae deletion strains, locus YGR040W, strain KSS1, hits give low values
[24] = S. cerevisiae deletion strains, locus YGR052W, strain FMP48, hits give low values
[25] = S. cerevisiae deletion strains, locus YGR092W, strain DBF2, hits give low values
[26] = S. cerevisiae deletion strains, locus YHR030C, strain SLT2, hits give low values
[27] = S. cerevisiae deletion strains, locus YHR079C, strain IRE1, hits give low values
[28] = S. cerevisiae deletion strains, locus YHR082C, strain KSP1, hits give low values
[29] = S. cerevisiae deletion strains, locus YHR205W, strain SCH9, hits give low values
[30] = S. cerevisiae deletion strains, locus YIL147C, strain SLN1, hits give low values
[31] = S. cerevisiae deletion strains, locus YJL095W, strain BCK1, hits give low values
[32] = S. cerevisiae deletion strains, locus YJL128C, strain PBS2, hits give low values
[33] = S. cerevisiae deletion strains, locus YJL157C, strain FAR1, hits give low values
[34] = S. cerevisiae deletion strains, locus YJR016C, strain ILV3, hits give low values
[35] = S. cerevisiae deletion strains, locus YJR066W, strain TOR1 (second series), hits give low values
[36] = S. cerevisiae deletion strains, locus YJR066W, strain TOR1, hits give low values
[37] = S. cerevisiae deletion strains, locus YKL048C, strain ELM1, hits give low values
[38] = S. cerevisiae deletion strains, locus YKL067W, strain YNK1, hits give low values
[39] = S. cerevisiae deletion strains, locus YKL101W, strain HSL1, hits give low values
[40] = S. cerevisiae deletion strains, locus YKL193C, strain SDS22, hits give low values
[41] = S. cerevisiae deletion strains, locus YKL203C, strain TOR2, hits give low values
[42] = S. cerevisiae deletion strains, locus YLR113W, strain HOG1, hits give low values
[43] = S. cerevisiae deletion strains, locus YLR133W, strain CKI1, hits give low values
[44] = S. cerevisiae deletion strains, locus YLR403W, strain SFP1, hits give low values
[45] = S. cerevisiae deletion strains, locus YML070W, strain DAK1, hits give low values
[46] = S. cerevisiae deletion strains, locus YMR001C, strain CDC5, hits give low values
[47] = S. cerevisiae deletion strains, locus YMR205C, strain PFK2 (second series), hits give low values
[48] = S. cerevisiae deletion strains, locus YMR277W, strain FCP1, hits give low values
[49] = S. cerevisiae deletion strains, locus YNL006W, strain LST8, hits give low values
[50] = S. cerevisiae deletion strains, locus YNL020C, strain ARK1, hits give low values
[51] = S. cerevisiae deletion strains, locus YNL161W, strain CBK1, hits give low values
[52] = S. cerevisiae deletion strains, locus YNL183C, strain NPR1, hits give low values
[53] = S. cerevisiae deletion strains, locus YNL207W, strain RIO2, hits give low values
[54] = S. cerevisiae deletion strains, locus YNL222W, strain SSU72, hits give low values
[55] = S. cerevisiae deletion strains, locus YNL307C, strain MCK1 (second series), hits give low values
[56] = S. cerevisiae deletion strains, locus YOL078W, strain AVO1, hits give low values
[57] = S. cerevisiae deletion strains, locus YOL136C, strain PFK27, hits give low values
[58] = S. cerevisiae deletion strains, locus YOR061W, strain CKA2, hits give low values
[59] = S. cerevisiae deletion strains, locus YOR119C, strain RIO1, hits give low values
[60] = S. cerevisiae deletion strains, locus YOR231W, strain MKK1, hits give low values
[61] = S. cerevisiae deletion strains, locus YOR329C, strain SCD5, hits give low values
[62] = S. cerevisiae deletion strains, locus YPL031C, strain PHO85, hits give low values
[63] = S. cerevisiae deletion strains, locus YPL153C, strain RAD53, hits give low values
[64] = S. cerevisiae deletion strains, locus YPL204W, strain HRR25, hits give low values
[65] = S. cerevisiae deletion strains, locus YPL209C, strain IPL1, hits give low values
[66] = S. cerevisiae deletion strains, locus YPL256C, strain CLN2, hits give low values
[67] = S. cerevisiae deletion strains, locus YPR025C, strain CCL1, hits give low values
[68] = S. cerevisiae deletion strains, locus YPR106W, strain ISR1, hits give low values
[69] = S. cerevisiae deletion strains, locus YPR111W, strain DBF20, hits give low values
[70] = S. cerevisiae deletion strains, strain NNK1, hits give low values
[71] = S. cerevisiae deletion strains, strain TSCII, hits give low values

Measured: normalized growth

N=C(N)SCc1nc(-c2ccc(Cl)cc2)no1
inactive: [1] 0.979 | [2] 0.985 | [3] 0.981 | [4] 0.984 | [5] 0.984 | [6] 0.977 | [7] 0.977 | [8] 0.99 | [9] 0.976 | [10] 0.99 | [11] 0.975 | [12] 0.99 | [13] 0.978 | [14] 0.978 | [15] 0.977 | [16] 0.989 | [17] 0.986 | [18] 0.983 | [19] 0.978 | [20] 0.982 | [21] 0.973 | [22] 0.986 | [23] 0.98 | [24] 1.03 | [25] 0.987 | [26] 0.949 | [27] 0.96 | [28] 1.06 | [29] 0.828 | [30] 0.985 | [31] 1.01 | [32] 0.929 | [33] 0.974 | [34] 0.987 | [35] 0.981 | [36] 1.11 | [37] 0.982 | [38] 0.984 | [39] 0.992 | [40] 0.985 | [41] 1.05 | [42] 0.989 | [43] 0.98 | [44] 0.911 | [45] 0.996 | [46] 0.981 | [47] 0.981 | [48] 0.985 | [49] 0.981 | [50] 0.986 | [51] 0.983 | [52] 1.1 | [53] 0.978 | [54] 0.984 | [55] 0.983 | [56] 0.981 | [57] 0.97 | [58] 0.986 | [59] 1.05 | [60] 1.03 | [61] 0.982 | [62] 0.964 | [63] 0.964 | [64] 0.953 | [65] 0.986 | [66] 0.925 | [67] 0.987 | [68] 0.978 | [69] 0.981 | [70] 0.992 | [71] 0.983

c1ccc(CSC2=NCCCN2)cc1
inactive: S. cerevisiae deletion strains, locus YAL013W, strain DEP1, hits give low values 1 | S. cerevisiae deletion strains, locus YBR229C, strain ROT2, hits give low values 0.993 | [8] 1.01 | S. cerevisiae deletion strains, locus YDR150W, strain NUM1, hits give low values 0.977 | S. cerevisiae deletion strains, locus YEL061C, strain CIN8, hits give low values 1.02 | S. cerevisiae deletion strains, locus YGR078C, strain PAC10, hits give low values 1.01 | S. cerevisiae deletion strains, locus YGR229C, strain SMI1, hits give low values 1 | [26] 1.03 | S. cerevisiae deletion strains, locus YHR087W, strain rtc3, hits give low values 1.01 | S. cerevisiae deletion strains, locus YJR043C, strain POL32, hits give low values 1.01 | S. cerevisiae deletion strains, locus YJR075W, strain HOC1, hits give low values 0.997 | S. cerevisiae deletion strains, locus YKL190W, strain CNB1, hits give low values 1 | S. cerevisiae deletion strains, locus YLR039C, strain RIC1, hits give low values 0.993 | S. cerevisiae deletion strains, locus YLR058C, strain SHM2 (second series), hits give low values 1.01 | S. cerevisiae deletion strains, locus YLR085C, strain ARP6, hits give low values 1.04 | S. cerevisiae deletion strains, locus YLR262C, strain YPT6, hits give low values 1.01 | S. cerevisiae deletion strains, locus YML094W, strain GIM5, hits give low values 1 | S. cerevisiae deletion strains, locus YMR219W, strain ESC1, hits give low values 1.01 | S. cerevisiae deletion strains, locus YMR307W, strain GAS1, hits give low values 1 | S. cerevisiae deletion strains, locus YNL128W, strain TEP1, hits give low values 1.02 | S. cerevisiae deletion strains, locus YNL153C, strain GIM3, hits give low values 0.996 | S. cerevisiae deletion strains, locus YNL298W, strain CLA4 (second series), hits give low values 1.05 | S. cerevisiae deletion strains, locus YNL322C, strain KRE1, hits give low values 1.01 | S. cerevisiae deletion strains, locus YNR030W, strain Alg12, hits give low values 1.02 | S. cerevisiae deletion strains, locus YOL006C, strain TOP1, hits give low values 1.04 | S. cerevisiae deletion strains, locus YPL055C, strain LGE1, hits give low values 0.984 | S. cerevisiae deletion strains, locus YPL241C, strain CIN2, hits give low values 1.01 | S. cerevisiae deletion strains, locus YPR135W, strain CTF4, hits give low values 1.08 | S. cerevisiae strains, strain wild type, hits give low values 1.01

Clc1ccc(-c2noc(CSC3=NCCN3)n2)cc1
active: [42] 0.839
inactive: [1] 0.987 | [2] 0.987 | [3] 0.98 | [4] 0.981 | [5] 0.984 | [6] 0.986 | [7] 0.979 | [8] 0.989 | [9] 0.979 | [10] 0.98 | [11] 0.923 | [12] 0.981 | [13] 0.96 | [14] 0.975 | [15] 0.938 | [16] 0.904 | [17] 0.935 | [18] 0.978 | [19] 0.987 | [20] 0.974 | [21] 0.948 | [22] 0.971 | [23] 0.926 | [24] 0.964 | [25] 0.955 | [26] 0.93 | [27] 0.968 | [28] 1.02 | [29] 0.962 | [30] 0.969 | [31] 0.949 | [32] 0.912 | [33] 0.925 | [34] 0.974 | [35] 0.912 | [36] 1.08 | [37] 0.96 | [38] 0.933 | [39] 0.939 | [40] 0.976 | [41] 1.01 | [43] 0.959 | [44] 0.982 | [45] 0.912 | [46] 0.987 | [47] 0.938 | [48] 0.975 | [49] 0.985 | [50] 0.962 | [51] 0.965 | [52] 1.05 | [53] 0.988 | [54] 0.981 | [55] 0.946 | [56] 0.974 | [57] 0.941 | [58] 0.938 | [59] 1 | [60] 0.965 | [61] 0.981 | [62] 0.924 | [63] 0.92 | [64] 0.903 | [65] 0.986 | [66] 0.945 | [67] 0.986 | [68] 0.975 | [69] 0.97 | [70] 0.977 | [71] 0.986
